The values below come from PubChem BioAssay (Tox21).

Results filed as inconclusive are left out. Values without a mark were called inactive. Calls of active or inactive are those of the source. Unless noted, the call rests on the fitted dose curve; in most records, active means well fitted curve in the direction sought with a large enough effect in the repeat runs; inconclusive means weak or mixed curves; inactive means no such curve, though single readings can be large; an effect the other way counts as inactive or inconclusive.

Assay [1] is described as follows: qHTS assay to identify small molecule agonists of the farnesoid-X-receptor (FXR) signaling pathway - cell viability counter screen (AID 743218). Further: nearly all actives have a fitted effect of over 45% in size. Further: potency means the concentration at half of the fitted maximal effect. In short, it runs like this:
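Viability counter screen in the same wells: CellTiter-Glo luminescence, 30 min room-temperature incubation, measured after the beta-lactamase read. Cells were GeneBLAzer FXR-UAS-bla HEK 293T, compound-treated 16 h at 37C.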
In general terms: Quantitative high-throughput screening tests each substance at several concentrations.

A short description of assay [2]: qHTS assay to identify small molecule antagonists of the farnesoid-X-receptor (FXR) signaling pathway - cell viability counter screen (AID 743221; active means well fitted cell-killing curve with a large enough effect in the repeat runs, not every such curve was filed as active; further: nearly all actives have a fitted effect of over 50% in size; further: potency means the concentration at half of the fitted maximal effect). The procedure, abridged:
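In GeneBLAzer FXR-UAS-bla HEK 293T cells stimulated with 50 uM chenodeoxycholic acid (final), compounds acted for 16 h at 37 C. Viability was assessed afterwards by CellTiter-Glo luminescence.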

A short description of assay [3]: qHTS assay to identify small molecule agonists of the vitamin D receptor (VDR) signaling pathway - cell viability counter screen (AID 743224). Further: nearly all actives have a fitted effect of over 50% in size. Further: potency means the concentration at half of the fitted maximal effect. In short, it runs like this:
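Counter screen run in the same wells as the VDR-bla reporter assay: CellTiter-Glo luminescence, 30 min at room temperature, after 16 h compound treatment at 37C of cells pre-plated for 4 h.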

The nature of assay [4]: qHTS assay to identify small molecule antagonists of the vitamin D receptor (VDR) signaling pathway - cell viability counter screen (AID 743225). Further: nearly all actives have a fitted effect of over 50% in size. Further: potency means the concentration at half of the fitted maximal effect. The procedure, abridged: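 Luminescent cell viability (CellTiter-Glo) in VDR-bla HEK 293T cells after 16 h compound exposure at 37C in the presence of 3 nM final 1-alpha,25-dihydroxy vitamin D3.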
A short description of assay [5]: qHTS assay to identify small molecule agonists of the NFkB signaling pathway (AID 1159509; active means well fitted curve in the direction sought with a large enough effect in the signal ratio in the repeat runs, not every such curve was filed as active; the % refers to the signal ratio; further: series mostly up to about 61 µM). In short, it runs like this: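 Agonist activity was read as beta-lactamase-driven FRET change (460 and 530 nm emission, 405 nm excitation) following 1.5 hr substrate loading at room temperature. Beforehand, ME-180 NFkB-bla reporter cells were treated with compounds for 5 hr at 37 C.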

Assay [6] can be described thus: qHTS assay to identify small molecule agonists of the NFkB signaling pathway - cell viability counter screen (AID 1159515; calls by dose curve; further: nearly all actives have a fitted effect of over 55% in size; further: potency means the concentration at half of the fitted maximal effect). In short, it runs like this:
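Read by CellTiter-Glo luminescence (30 min, room temperature) in the wells also used for the beta-lactamase FRET read. ME-180 NFkB-bla cells at 2,000 per well were plated overnight, then exposed to compound for 5 hr at 37 C.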

A short description of assay [7]: qHTS assay to identify small molecule agonists of the endoplasmic reticulum stress response signaling pathway - cell viability counter screen (AID 1159517; calls by dose curve;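 further: HeLa cells carrying an ER stress response element beta-lactamase reporter; series mostly up to about 61 µM; nearly all actives have a fitted effect of over 50% in size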). The procedure, abridged:
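Cpd-treated ESRE-bla HeLa (5 hr, 37 C) → LiveBLAzer 2 hr RT → CellTiter-Glo 30 min RT → luminescence.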

Assay [8] is described as follows: qHTS assay to identify small molecule antagonists of the retinoid-related orphan receptor gamma (ROR-gamma) signaling pathway - cell viability counter screen (AID 1159520). Further: nearly all actives have a fitted effect of over 50% in size. In short, it runs like this: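 Tet-on ROR gamma CHO cells (1,000/well) were plated 4 hr, given compounds in DMSO for 2 hr at 37 C, then induced with 1 uM final doxycycline for 16 hr. Viability was read as ATP by CellTiter-Glo luminescence after 30 min.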

The target in assay [9] is Nuclear receptor ROR-gamma (Homo sapiens) (UniProt P51449). As to the kind of experiment: qHTS assay to identify small molecule antagonists of the retinoid-related orphan receptor gamma (ROR-gamma) signaling pathway (AID 1159521; further: nearly all actives have a fitted effect of over 50% in size; further: potency means the concentration at half of the fitted maximal effect). In short, it runs like this: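 CHO cells expressing RORγ under a TET-on promoter, luciferase under RORE control. Dox 1 uM final, 16 h; compounds added 2 h prior. Luminescence decrease measured.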

The nature of assay [10]: qHTS assay to identify small molecule agonists of the AP-1 signaling pathway - cell viability counter screen (AID 1159525; calls by dose curve; further: nearly all actives have a fitted effect of over 55% in size; further: potency means the concentration at half of the fitted maximal effect). In short, it runs like this:
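Each titration point was normalised to DMSO and tetra n-octyl ammonium bromide controls. The read was Cell Titer Glo luminescence after 30 min at RT, following 5 h compound exposure of ME-180 AP-1-bla cells at 37 °C.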

Assay [11] in a line: qHTS assay to identify small molecule agonists of the AP-1 signaling pathway (AID 1159526; calls by dose curve).
A short description of assay [12]: qHTS assay to identify small molecule agonists of the peroxisome proliferator-activated receptor delta (PPARd) signaling pathway - cell viability counter screen (AID 743211). Further: nearly all actives have a fitted effect of over 55% in size. In short, it runs like this:
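Luminescent ATP viability assay (CellTiter-Glo, 30 min RT) in UAS-bla HEK293H cells carrying the PPAR delta reporter construct, 3000 cells/well, after a 17 h compound treatment at 37 C.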

A short description of assay [13]: qHTS assay to identify small molecule antagonists of the peroxisome proliferator-activated receptor delta (PPARd) signaling pathway - cell viability counter screen (AID 743213). Further: nearly all actives have a fitted effect of over 50% in size. Further: potency means the concentration at half of the fitted maximal effect. In short, it runs like this:
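HEK293H cells with the PPARd UAS-bla reporter, co-treated 17 h at 37 C with compounds and L165041 (300 nM final), were lysed with CellTiter-Glo. Luminescence indicated viable cell content.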

Assay [14] addresses Vitamin D3 receptor (Homo sapiens) (UniProt P11473). As to the kind of experiment: qHTS assay to identify small molecule antagonists of the vitamin D receptor (VDR) signaling pathway (AID 743223; active means well fitted inhibition curve with a large enough effect in the signal ratio in the repeat runs, not every such curve was filed as active; the % refers to the signal ratio). In short, it runs like this: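 Agonist 1alpha,25-dihydroxyvitamin D3 (3 nM in well) was added with each compound to VDR-bla cells preincubated 4 h. Cells stood 16 h at 37C, then FRET substrate 2 h at room temperature; fluorescence intensity recorded.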

Assay [15] deals with Peroxisome proliferator-activated receptor delta (Homo sapiens) (UniProt Q03181). As to the kind of experiment: qHTS assay to identify small molecule agonists of the peroxisome proliferator-activated receptor delta (PPARd) signaling pathway (AID 743212; calls by dose curve). In short, it runs like this: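 Cells expressing a UAS-driven beta-lactamase reporter (PPARd-bla HEK293H) were given test compounds after a 5 h settle and kept at 37 C. Reporter activity was then measured as FRET fluorescence using LiveBLAzer B/G substrate.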

The target in assay [16] is Bile acid receptor (Homo sapiens) (UniProt Q96RI1). As to the kind of experiment: qHTS assay to identify small molecule antagonists of the farnesoid-X-receptor (FXR) signaling pathway (AID 743217; active means well fitted inhibition curve with a large enough effect in the signal ratio in the repeat runs, not every such curve was filed as active; the % refers to the signal ratio). The procedure, abridged:
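Antagonist mode: chenodeoxycholic acid at 50 uM final stimulates a UAS-driven beta-lactamase reporter in HEK 293T FXR-bla cells during 16 h, 37C compound exposure. Read-out is FRET substrate fluorescence after 2 h at room temperature.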

Assay [17] concerns the target Vitamin D3 receptor (Homo sapiens) (UniProt P11473). As to the kind of experiment: qHTS assay to identify small molecule agonists of the vitamin D receptor (VDR) signaling pathway (AID 743222; calls by dose curve). In short, it runs like this:
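Agonist mode, beta-lactamase reporter: fluorescence from LiveBLAzer B/G FRET substrate (2 h, room temperature) read after 16 h compound treatment at 37 C of VDR-bla cells, which were pre-incubated 4 h after seeding.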

The target in assay [18] is Peroxisome proliferator-activated receptor delta (Homo sapiens) (UniProt Q03181). As to the kind of experiment: qHTS assay to identify small molecule antagonists of the peroxisome proliferator-activated receptor delta (PPARd) signaling pathway (AID 743215; active means well fitted inhibition curve with a large enough effect in the signal ratio in the repeat runs, not every such curve was filed as active; the % refers to the signal ratio;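 further: cells stimulated with agonist L165041 at 300 nM final during compound exposure; series mostly up to about 62 µM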). The procedure, abridged:
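Agonist L165041 (300 nM final) added with compound to PPARd-bla HEK293H UAS-bla reporter cells; 17 h incubation at 37 C. Read-out: LiveBLAzer FRET substrate, 2 h at room temperature, fluorescence intensity.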

Assay [19] deals with Bile acid receptor (Homo sapiens) (UniProt Q96RI1). As to the kind of experiment: qHTS assay to identify small molecule agonists of the farnesoid-X-receptor (FXR) signaling pathway (AID 743220; active means well fitted activation curve with a large enough effect in the signal ratio in the repeat runs, not every such curve was filed as active; the % refers to the signal ratio). The procedure, abridged:
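FXR-UAS-bla HEK 293T cells carrying a UAS-driven beta-lactamase reporter were plated for 5 h at 37C/5% CO2, then exposed to DMSO-dissolved Tox21 10K compounds for 16 h at 37C. A LiveBLAzer B/G FRET substrate was loaded for 2 h at room temperature before fluorescence reading.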

Chain of Bile acid receptor (Homo sapiens) (Q96RI1 whole entry, looked up): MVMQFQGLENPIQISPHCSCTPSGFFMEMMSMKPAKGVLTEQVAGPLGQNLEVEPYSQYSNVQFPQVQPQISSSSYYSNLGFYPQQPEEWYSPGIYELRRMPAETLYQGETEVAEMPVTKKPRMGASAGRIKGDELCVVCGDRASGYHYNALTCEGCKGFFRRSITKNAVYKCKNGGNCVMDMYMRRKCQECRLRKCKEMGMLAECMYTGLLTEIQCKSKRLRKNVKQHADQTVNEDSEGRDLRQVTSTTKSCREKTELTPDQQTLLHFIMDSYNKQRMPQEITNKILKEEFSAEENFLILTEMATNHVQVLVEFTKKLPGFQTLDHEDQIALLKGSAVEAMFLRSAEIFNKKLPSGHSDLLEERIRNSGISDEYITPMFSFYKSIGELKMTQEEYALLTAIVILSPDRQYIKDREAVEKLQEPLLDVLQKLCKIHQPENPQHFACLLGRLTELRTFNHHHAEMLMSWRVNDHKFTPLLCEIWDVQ
Chain of Peroxisome proliferator-activated receptor delta (Homo sapiens) (Q03181 whole entry, looked up): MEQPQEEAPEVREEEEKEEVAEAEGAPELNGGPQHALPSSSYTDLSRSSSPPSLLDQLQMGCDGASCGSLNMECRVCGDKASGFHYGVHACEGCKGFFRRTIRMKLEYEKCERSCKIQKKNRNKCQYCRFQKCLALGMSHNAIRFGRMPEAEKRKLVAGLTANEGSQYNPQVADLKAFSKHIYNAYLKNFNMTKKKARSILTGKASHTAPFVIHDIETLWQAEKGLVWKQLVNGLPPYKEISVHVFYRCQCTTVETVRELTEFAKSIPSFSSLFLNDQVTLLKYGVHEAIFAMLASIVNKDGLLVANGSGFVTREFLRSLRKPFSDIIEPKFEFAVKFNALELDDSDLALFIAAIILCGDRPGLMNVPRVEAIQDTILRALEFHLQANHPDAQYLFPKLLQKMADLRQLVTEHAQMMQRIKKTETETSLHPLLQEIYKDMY
Chain of Vitamin D3 receptor (Homo sapiens) (P11473 whole entry, looked up): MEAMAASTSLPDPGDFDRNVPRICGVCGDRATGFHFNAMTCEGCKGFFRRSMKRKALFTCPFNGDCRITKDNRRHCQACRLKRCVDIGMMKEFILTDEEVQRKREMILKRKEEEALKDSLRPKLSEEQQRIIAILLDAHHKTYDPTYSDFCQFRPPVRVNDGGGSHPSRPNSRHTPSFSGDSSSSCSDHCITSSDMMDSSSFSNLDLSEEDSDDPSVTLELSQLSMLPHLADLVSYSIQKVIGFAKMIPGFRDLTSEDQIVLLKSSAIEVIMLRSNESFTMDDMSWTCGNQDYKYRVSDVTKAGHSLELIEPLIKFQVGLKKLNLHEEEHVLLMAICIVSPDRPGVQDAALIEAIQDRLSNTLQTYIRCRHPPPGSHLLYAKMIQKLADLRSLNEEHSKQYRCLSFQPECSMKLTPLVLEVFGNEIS

For `CC(C)(C)NCC(O)COc1cccc2c1C[C@H](O)[C@H](O)C2` (some centres undefined), the Potency result in assay [1], in [2], in assay [3], in assay [4], in [6] and in assay [7] was “inactive” throughout. In addition, the Potency result in [8], in assay [9] and in assay [10] was “inactive” in each case. Further, the outcome in assay [5] and in assay [11] was inactive.

On to `O=C1c2ccccc2C(=O)c2c(O)ccc(O)c21`, for which the Potency result in assay [12], in assay [13], in [1], in assay [2], in assay [6] and in assay [7] was “inactive” in each case. Further, the Potency entry in [8], in [9] and in [10] was “inactive” in each case. Also, the molecule was classed as inactive in assay [14], in assay [5] and in assay [11].

Consider `CSSc1ccoc1C`, for which the Potency result in [12], in [13], in [2], in [3], in assay [4] and in assay [6] was “inactive” in each case. The Potency result in [7], in [8], in [9] and in assay [10] was “inactive” throughout. The outcome in assay [15], in assay [16], in assay [5] and in assay [11] was inactive.

As for `CCOC(=O)c1ccc(NC(=O)CN2CCCCC2)cc1`, the Potency entry in [12], in assay [13], in assay [2], in assay [3], in assay [4] and in assay [6] was “inactive” throughout. Also, the Potency result in assay [7], in assay [8], in assay [9] and in assay [10] was “inactive” in each case. Besides, the outcome in assay [15], in assay [17], in [14], in [5] and in assay [11] was inactive.

As for `CC(C)OC(=O)c1ccccc1C(=O)OC(C)C`, the Potency result in [12], in assay [13], in [18], in [2], in assay [3] and in assay [4] was “inactive” throughout. Moreover, the Potency entry in [6], in [7], in [8] and in assay [10] was “inactive” in each case. For the same molecule, the call in assay [15], in [16], in assay [14], in assay [5] and in [11] was inactive.

Consider `CNS(=O)(=O)c1cc(C(=O)N2CCC(CCN3C4CCC3CC(n3c(C)nc5ccccc53)C4)(c3cccc(F)c3)CC2)c(Cl)cc1F` (centres undefined), for which the Potency is 7.76 µM (active) in assay [13]; 7.76 µM (active) in assay [1]; 21.9 µM (active) in assay [2]; 13.8 µM (active) in assay [4]; 38.9 µM (active) in assay [6]; 7.7 µM (active) in assay [9]. In addition, the Potency in assay [10] was 24.5 µM (active). Also, the outcome in assay [5] and in assay [11] was inactive. For the same molecule, the Potency result in assay [7] and in [8] was “inactive” throughout.

With `CC1C(C)(C)C2=C(C(=O)CCC2)C1(C)C` (centres undefined), the Potency result in [12], in [13], in assay [18], in assay [1], in [2] and in assay [3] was “inactive” each time. Further, the Potency result in [4], in [6], in assay [7], in assay [8], in [9] and in [10] was “inactive” in each case. Further, the outcome in assay [15], in assay [17], in assay [14] and in assay [5] was inactive.

Regarding `COc1cc(NCc2ccc3nc(N)nc(N)c3c2C)cc(OC)c1OC`, the outcome in assay [15], in [17], in assay [14], in assay [5] and in assay [11] was inactive. Moreover, the Potency entry in [18], in [6], in assay [7], in assay [8], in [9] and in assay [10] was “inactive” each time. In addition, the Potency in assay [3] was 0.15 µM (active).

Take `Cc1cc(CCC(=O)OCCOCCOCCOC(=O)CCc2cc(C)c(O)c(C(C)(C)C)c2)cc(C(C)(C)C)c1O`: the Potency result in assay [12], in [13], in assay [1], in assay [19], in assay [2] and in [6] was “inactive” in each case. The Potency entry in [7], in assay [8], in assay [9] and in [10] was “inactive” throughout. The molecule was called inactive in [16], in assay [5] and in assay [11].
